Laboratory results: PubChem BioAssay (NCI)
Compounds without any hit were thinned out: in the full panel of roughly 83,000, 20% have a hit.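 The endpoint reported here, percent growth, reads 100 for growth as untreated, 0 for no net growth and -100 for all cells dead.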 Values without a mark were called inactive. Activity calls are given as the source filed them. How the source made its calls: active means growth percent below 10; inactive means the rest.

These molecules were tested on HCC-2998 colon (assay: NCI-60 one-dose screen, 48 h (100 = growth as untreated, 0 = no growth, -100 = all killed)). Details: 10 µM unless noted.

For `COc1ccc(OC)c2c1[nH]c(=O)c1c3ccccc3cn21`, the growth was -77.4% (active).
With `CCCCCCCC/C=C/CCCCCCCC1=NC(C)(C)CN1CCO` the growth was -86.6% (active).
`CN(CC(=O)N(Cc1ccc(C2CCCCC2)cc1)c1ccc(C(=O)O)cc1)S(=O)(=O)c1c(F)c(F)c(F)c(F)c1F` was tested, and the growth was -62.9% (active).
With `O=C1c2nsnc2C(=O)c2c(F)c(F)c(F)c(F)c21` the growth was -22.4% (active).
With `CCN1C2=C(SC(=S)C1=C1SC(C(=O)OC)=C(C(=O)OC)S1)SC(=Nc1ccc(OC)cc1)C2=O` the growth was -66.3% (active).

Point of comparison: `CCCCOc1ccc(C(C)(C)c2ccc(OCCCC)cc2)cc1`, growth 105%. Against it:
- CC1=CC(=O)C(C(C)=Nc2ccccc2Cl)C(=O)O1 (centres undefined) — higher, 119%
- COc1ccc(C(=O)/C=C/c2c(Cl)nc3c(c(C)nn3-c3ccccc3)c2-c2ccc(Br)cc2)cc1 — higher, 114%
- Cc1c(C(N)=O)sc2c1c(=O)n(Cc1ccccc1)c1nnc(SCC(=O)Nc3ccc(Cl)cc3)n21 — lower, 18.1%
- Clc1nc(Cl)c2ncn(-c3ccccc3)c2n1 — lower, 100%
- C[N+]1(CCc2ccccc2)CCC(CCC2CC[N+](C)(CCc3ccccc3)CC2)CC1 (centres undefined) — lower, 101%
- O[C@@H]1Cc2ccc3ccccc3c2N[C@H](c2ccoc2)C1 — higher, 113%
- c1cnc2ccc3ncccc3c2c1 — higher, 124%
- c1ccc(-n2nnnc2-c2cccc3ccccc23)cc1 — lower, 23.5%
- CC[N+](CC)(CCOCCOCC[N+](CC)(CC)Cc1ccc([N+](=O)[O-])cc1)Cc1ccc([N+](=O)[O-])cc1 — lower, 98.1%
- O=C(Nc1ncc([N+](=O)[O-])s1)c1cccc([N+](=O)[O-])c1 — lower, 28.7%
- CC(=O)Oc1c(C)c(OC(C)=O)c2c(c1C(C)=O)OC1CC(=O)C(C(C)=O)=C(O)C21C (centres undefined) — lower, 102%
- COc1cc(Oc2cc(-c3cccnc3)ccc2NC(=O)Nc2ccc(F)cc2F)cc(OC)c1OC — higher, 106%
- C=C1CC[C@@H]2[C@](C)(COC(C)=O)[C@H](OC(C)=O)CC[C@@]2(C)[C@@H]1CC(Nc1ccc(S(=O)(=O)Nc2cc(C)on2)cc1)C1=CCOC1=O (some centres undefined) — lower, 68.3%
- O=C(/C=C/c1ccccc1)CC(c1ccccc1)N1CCOCC1 (centres undefined) — lower, 20.8%
- CC[N+](C)(CC)CCCC(C)Nc1ccnc2cc(Cl)ccc12 (centres undefined) — higher, 119%
- O=C(C(Br)Br)C(Br)C(Br)c1ccccc1 (centres undefined) — higher, 112%
- CC/C(=C\c1ccc(N(C)C)cc1)c1nc2ccccc2c(=O)[nH]1 — lower, 93%
- COc1cc(-c2cc(C(=O)Nc3nc4ccccc4s3)nc3cc(-c4ccccc4)nn23)cc(OC)c1OC — lower, 85.6%
- O=C(c1ccccc1)c1ccccc1Cl — higher, 117%
- O=C(CSc1nc2c(n1Nc1ccccc1)-c1ccccc1SC2)Nc1nc(-c2ccc(Cl)cc2)cs1 — lower, 102%
- O=c1[nH]c(Cl)nc2c1cnn2-c1ccccc1 — lower, 91.2%
- CCn1c2ccccc2c2ccc(C(C)=O)cc21 — higher, 108%
- COc1cccc(CCC2C(=O)CCCC2=O)c1 — higher, 115%
- COc1ccc2c(c1)C(=O)/C(=C/c1cccc(OCC(=O)c3ccccc3)c1)CC2 — lower, 96.4%
- COc1ccc2c(c1)nc(N)c1c3cc(C)c(C)cc3cn21 — lower, 85.9%
- CCCCCCCCCCCCCCCCN=C(CC(=O)O)C(=O)O — lower, 104%
- COc1ccccc1[C@H]1c2[nH]c3ccccc3c2C[C@H]2C(=O)N(CCCCCCC(=O)NO)CC(=O)N12 — lower, 38.9%
- COc1ccc(-c2cn(-c3ccccc3)c(-c3ccccc3)n2)cc1OC — lower, 58.8%
- Cc1ccc(C(=O)Nc2ccc(Cl)cc2C(=O)NCc2ccccc2)cc1 — lower, 86.9%
- CCOc1cccc(C2CC(=O)Nc3cc4c(cc32)OCO4)c1 (centres undefined) — lower, 86.4%
- COc1ccc(C2CC(c3ccc(OC)c(OC)c3)=NN2C(=O)c2cc(OC)c(OC)c(OC)c2)cc1 (centres undefined) — lower, 61.1%

These molecules were tested on KM12 colon in the same assay as above. Details: 10 µM unless noted.

`COc1ccc(OC)c2c1[nH]c(=O)c1c3ccccc3cn21` was tested, and the growth was -52.6% (active).
`CCCCCCCC/C=C/CCCCCCCC1=NC(C)(C)CN1CCO` was tested, and the growth was -68.5% (active).
In the case of `O=C(/C=C/c1ccccc1)CC(c1ccccc1)N1CCOCC1` (centres undefined), the growth is reported as -81% (active).
With `O=C1c2nsnc2C(=O)c2c(F)c(F)c(F)c(F)c21` the growth was -44% (active).
`COc1ccc(-c2cn(-c3ccccc3)c(-c3ccccc3)n2)cc1OC` was tested, and the growth was -3.88% (active).
`CCN1C2=C(SC(=S)C1=C1SC(C(=O)OC)=C(C(=O)OC)S1)SC(=Nc1ccc(OC)cc1)C2=O` was tested, and the growth was -89.1% (active).

Point of comparison: `Cc1ccc(C(=O)Nc2ccc(Cl)cc2C(=O)NCc2ccccc2)cc1`, growth 60.5%. Against it:
- CC1=CC(=O)C(C(C)=Nc2ccccc2Cl)C(=O)O1 (centres undefined) — higher, 108%
- COc1ccc(C(=O)/C=C/c2c(Cl)nc3c(c(C)nn3-c3ccccc3)c2-c2ccc(Br)cc2)cc1 — higher, 109%
- Cc1c(C(N)=O)sc2c1c(=O)n(Cc1ccccc1)c1nnc(SCC(=O)Nc3ccc(Cl)cc3)n21 — lower, 55.3%
- Clc1nc(Cl)c2ncn(-c3ccccc3)c2n1 — higher, 79.5%
- C[N+]1(CCc2ccccc2)CCC(CCC2CC[N+](C)(CCc3ccccc3)CC2)CC1 (centres undefined) — higher, 111%
- O[C@@H]1Cc2ccc3ccccc3c2N[C@H](c2ccoc2)C1 — higher, 106%
- c1cnc2ccc3ncccc3c2c1 — higher, 110%
- CCCCOc1ccc(C(C)(C)c2ccc(OCCCC)cc2)cc1 — higher, 120%
- c1ccc(-n2nnnc2-c2cccc3ccccc23)cc1 — lower, 31.3%
- CC[N+](CC)(CCOCCOCC[N+](CC)(CC)Cc1ccc([N+](=O)[O-])cc1)Cc1ccc([N+](=O)[O-])cc1 — higher, 101%
- O=C(Nc1ncc([N+](=O)[O-])s1)c1cccc([N+](=O)[O-])c1 — higher, 62.9%
- CC(=O)Oc1c(C)c(OC(C)=O)c2c(c1C(C)=O)OC1CC(=O)C(C(C)=O)=C(O)C21C (centres undefined) — higher, 105%
- COc1cc(Oc2cc(-c3cccnc3)ccc2NC(=O)Nc2ccc(F)cc2F)cc(OC)c1OC — higher, 108%
- C=C1CC[C@@H]2[C@](C)(COC(C)=O)[C@H](OC(C)=O)CC[C@@]2(C)[C@@H]1CC(Nc1ccc(S(=O)(=O)Nc2cc(C)on2)cc1)C1=CCOC1=O (some centres undefined) — lower, 30.5%
- CC[N+](C)(CC)CCCC(C)Nc1ccnc2cc(Cl)ccc12 (centres undefined) — higher, 102%
- CN(CC(=O)N(Cc1ccc(C2CCCCC2)cc1)c1ccc(C(=O)O)cc1)S(=O)(=O)c1c(F)c(F)c(F)c(F)c1F — higher, 90%
- O=C(C(Br)Br)C(Br)C(Br)c1ccccc1 (centres undefined) — higher, 102%
- CC/C(=C\c1ccc(N(C)C)cc1)c1nc2ccccc2c(=O)[nH]1 — higher, 119%
- COc1cc(-c2cc(C(=O)Nc3nc4ccccc4s3)nc3cc(-c4ccccc4)nn23)cc(OC)c1OC — lower, 45.3%
- O=C(c1ccccc1)c1ccccc1Cl — higher, 96%
- O=C(CSc1nc2c(n1Nc1ccccc1)-c1ccccc1SC2)Nc1nc(-c2ccc(Cl)cc2)cs1 — lower, 48.5%
- O=c1[nH]c(Cl)nc2c1cnn2-c1ccccc1 — lower, 18.6%
- CCn1c2ccccc2c2ccc(C(C)=O)cc21 — higher, 115%
- COc1cccc(CCC2C(=O)CCCC2=O)c1 — higher, 106%
- COc1ccc2c(c1)C(=O)/C(=C/c1cccc(OCC(=O)c3ccccc3)c1)CC2 — higher, 91.5%
- COc1ccc2c(c1)nc(N)c1c3cc(C)c(C)cc3cn21 — lower, 46.8%
- CCCCCCCCCCCCCCCCN=C(CC(=O)O)C(=O)O — higher, 100%
- COc1ccccc1[C@H]1c2[nH]c3ccccc3c2C[C@H]2C(=O)N(CCCCCCC(=O)NO)CC(=O)N12 — higher, 77.8%
- CCOc1cccc(C2CC(=O)Nc3cc4c(cc32)OCO4)c1 (centres undefined) — higher, 72.3%
- COc1ccc(C2CC(c3ccc(OC)c(OC)c3)=NN2C(=O)c2cc(OC)c(OC)c(OC)c2)cc1 (centres undefined) — lower, 16.2%
